Data on 37 compounds can be found in PubChem BioAssay (NCATS).

Molecules are shown by their SMILES. Where “and” joins values, the source holds several entries; their conditions need not be identical. Equal entries are not always repeated. Values without a mark were called inactive. Inconclusive results are not listed. A call without a number means that no potency is given here. Calls of active or inactive are those of the source. Unless noted, calls come from the whole dose curve; as a rule, active = well fitted inhibition curve with a large enough effect; inconclusive = small, poorly fitted or top-dose-only effect; inactive = flat fitted curve, though single readings scatter.

The test system of one experiment is astro (control astrocytes). Briefly: Drug repurposing screens with cells derived from glioblastoma tumor samples (AID 1345199). Note: nearly all actives have a fitted effect of over 40% in size. The note with it: viability, ATP luminescence, 48 h; series mostly up to 45.9 µM. The gist of the method:
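Four patient lines of CD133+ GBM neurospheres were screened at several concentrations; hits were retested in those lines plus three slower-growing GBM lines, using 48-hour treatment and ATP-based viability.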
With `c1ccc2occc2c1`, the Potency result was “inactive”. On the same count and under the same terms, the result for `O=C(O)Cc1ccccc1Oc1ccc(Cl)cc1Cl` reads “inactive”; that for `C[N+](C)(CCOc1ccccc1)Cc1cccs1`, “inactive”; that for `CC(=O)CC/C=C(\C)CC/C=C(\C)CC/C=C(\C)CCC=C(C)C`, “inactive”. For `CN(CC1(C)CCCO1)S(=O)(=O)c1ccc(Cl)c(S(N)(=O)=O)c1` (stereo not drawn), the Potency result is “inactive”. Still for that read-out and setting: the same measure for `CCCCCC1Nc2cc(C(F)(F)F)c(S(N)(=O)=O)cc2S(=O)(=O)N1` (stereo not drawn): “inactive”. On the same count and under the same terms, the result for `CC(=O)N(CC(O)CO)c1c(I)c(C(=O)NCCO)c(I)c(C(=O)NCC(O)CO)c1I` (stereo not drawn) reads “inactive”; that for `COc1cc(C(=O)OC(COCCC(C)C)CN2CCOCC2)cc(OC)c1OC` (stereo not drawn), “inactive”; that for `CC(C)C(C)(C)C(C)(C)C(C)(C)S`, “inactive”. For `CO/N=C(/C(=O)N[C@@H]1C(=O)N2C(C(=O)[O-])=C(C[n+]3ccn4ncccc43)CS[C@H]12)c1nsc(N)n1`, the Potency entry was “inactive”. Still for that read-out and setting: the same measure for `CC(=O)Nc1ccc(S(=O)(=O)Nc2cc(C)on2)cc1`: “inactive”. With `C[N+]1(CC2COC(c3ccccc3)(c3ccccc3)O2)CCCCC1` (stereo not drawn), the Potency result was “inactive”. With `Cn1cc(S(C)=O)c(=O)c2ccc(F)cc21` (stereo not drawn), the Potency entry was “inactive”. For `CC(CCc1ccc2c(c1)OCO2)NN` (stereo not drawn), the Potency entry was “inactive”. On the same count and under the same terms, the result for `CO[C@]1(NC(=O)CSC(F)F)C(=O)N2C(C(=O)O)=C(CSc3nnnn3CCO)CO[C@H]21` reads “inactive”. In the case of `O=C(COCCOCCOCC(=O)Nc1c(I)cc(I)c(C(=O)O)c1I)Nc1c(I)cc(I)c(C(=O)O)c1I`, the Potency result is “inactive”. `O=S(=O)(O)c1ccc2nc(-c3ccccc3)[nH]c2c1`: the Potency entry is “inactive”. As to `CCc1cc(S(=O)(=O)O)c2cc(C(C)C)cccc1-2`, the Potency entry was “inactive”. Still for that read-out and setting: the result for `O=C(Oc1ccccc1)c1ccccc1O` reads “inactive”. Still for that read-out and setting: the result for `Cc1cccc(N(C)C(=S)Oc2ccc3c(c2)CCC3)c1` reads “inactive”. `N#C/C(=C1/SC[C@@H](c2ccc(Cl)cc2Cl)S1)n1ccnc1`: the Potency result was “inactive”. Still for that read-out and setting: the same measure for `CC(=O)OCC(=O)Nc1cc(C#N)cc(NC(=O)COC(C)=O)c1Cl`: “inactive”; for `Nc1c(NC/C=C\COc2cc(CN3CCCCC3)ccn2)c(=O)c1=O`: “inactive”; for `C[C@@H](C1=C(CCN(C)C)Cc2ccccc21)c1ccccn1`: “inactive”. Turning to `CC1CC(=O)NN=C1c1ccc(NCC(C)(C)NCC(O)COc2cc(Cl)ccc2C#N)cc1` (stereo not drawn), the Potency result is “inactive”. Consider `O=C1[C@@H]2[C@H]3CC[C@H](C3)[C@@H]2C(=O)N1CCCCN1CCN(c2ncccn2)CC1`, for which the Potency result is “inactive”.

Take `C[C@]12CCC(=O)C=C1CC[C@@H]1[C@@H]2[C@@H](O)C[C@@]2(C)[C@H]1CC[C@]2(O)C(=O)COC(=O)CCC(=O)O`: the Potency entry was “inactive”.

Take `O=[N+]([O-])c1nccn1CO[C@@H](CO)[C@H](O)CO`: the Potency result is “inactive”.

In the case of `OC[C@]1(O)OC[C@@H](O)[C@H](O)[C@@H]1O`, the Potency result was “inactive”. For the compound `Brc1ccccc1-c1ccccc1`, the Potency entry is “inactive”. On the same count and under the same terms, the result for `CCN(CC)CCNC(=O)c1ccc(NS(C)(=O)=O)cc1` reads “inactive”. For `CC(=O)O[C@@H]1C(=O)O[C@@H]2[C@H]1OC(=O)[C@@H]2OC(C)=O`, the Potency result was “inactive”. With `CN1C(=O)c2ccccc2C1=O`, the Potency result was “inactive”. Same read-out and setting: the result for `CCOC(=O)NNc1nncc2ccccc12` reads “inactive”; that for `C1=CC2C3C=CC(C3)C2C1` (stereo not drawn), “inactive”. Still for that read-out and setting: the result for `C[N+]1(C)CCC(OC(=O)C(O)(c2ccccc2)C2CCCC2)C1` (stereo not drawn) reads “inactive”; that for `COc1cc(C(=O)NC2CCCNC2)cc(OC)c1OC` (stereo not drawn), “inactive”.

In the next experiment the target is Nuclear receptor subfamily 1 group I member 2 (Rattus norvegicus) (UniProt Q9R1A7). Briefly: qHTS assay for small molecule activators of the rat pregnane X receptor (rPXR) signaling pathway (AID 651751; call rule not given here). The note with it: rPXR reporter cells, luciferase (One-Glo), 24 h. For orientation: In qHTS, concentration-response curves come from the screen itself.
Sequence of Nuclear receptor subfamily 1 group I member 2 (Rattus norvegicus) (Q9R1A7 whole entry, looked up): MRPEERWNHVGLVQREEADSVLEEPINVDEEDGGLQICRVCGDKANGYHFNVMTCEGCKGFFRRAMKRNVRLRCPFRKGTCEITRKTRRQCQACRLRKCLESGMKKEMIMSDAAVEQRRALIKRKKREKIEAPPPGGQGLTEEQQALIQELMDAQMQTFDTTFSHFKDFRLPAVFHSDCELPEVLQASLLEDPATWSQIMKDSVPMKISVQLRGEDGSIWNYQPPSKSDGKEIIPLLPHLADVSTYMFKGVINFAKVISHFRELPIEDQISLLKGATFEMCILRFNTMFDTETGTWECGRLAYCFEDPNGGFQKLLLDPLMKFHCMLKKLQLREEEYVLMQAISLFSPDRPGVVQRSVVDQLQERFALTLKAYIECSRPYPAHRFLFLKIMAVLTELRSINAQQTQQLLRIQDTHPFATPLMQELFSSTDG
For the compound `c1ccc2occc2c1`, the max response is 2.28% and 7.63% and -1.22%. Regarding `CC(C)C(C)(C)C(C)(C)C(C)(C)S`, the max response is -1.2% and -1.45%.

On to `O=C(Oc1ccccc1)c1ccccc1O`, for which the max response was 9.53% and -0.74%. As for `Brc1ccccc1-c1ccccc1`, the max response was 13.4%. Turning to `CN1C(=O)c2ccccc2C1=O`, the max response was 0.847%. As for `C1=CC2C3C=CC(C3)C2C1` (stereo not drawn), the max response was 2.57%.

Tested on in the next experiment: not listed separately
Nature of the experiment: qHTS assay for small molecule activators of the human pregnane X receptor (PXR) signaling pathway (AID 720659; call rule not given here). Conditions: DPX-2 HepG2 CYP3A4-luciferase, 24 h; series mostly up to 92.3 µM.
Regarding `CC(C)C(C)(C)C(C)(C)C(C)(C)S`, the compound was called inactive. In the case of `O=C(Oc1ccccc1)c1ccccc1O`, the outcome was inactive. As to `Brc1ccccc1-c1ccccc1`, the compound was classed as inactive. Consider `CN1C(=O)c2ccccc2C1=O`, for which the outcome was inactive. Same read-out and setting: the same measure for `C1=CC2C3C=CC(C3)C2C1` (stereo not drawn): “inactive”.
